The values that follow come from PubChem BioAssay AID1347413 (National Center for Advancing Translational Sciences (NCATS), 2020).

A short description of this assay: qHTS to identify inhibitors of the type 1 interferon - major histocompatibility complex class I in skeletal muscle: tertiary screen by RT-qPCR, retest select compounds. The conditions noted are these: C25cl48 myoblasts, IFN-beta, HLA-B RT-qPCR, 24 h. The source says:
Assay Submitter (PI): Travis B. Kinder Ph.D. & James Inglese Ph.D. Assay Development and Screening Technology Laboratory (ADST) National Center for Advancing Translational Sciences (NCATS), Rockville, MD National Institute of Health (NIH), Bethesda, Maryland Idiopathic inflammatory myopathies, collectively referred to as myositis, are a group of rare autoimmune diseases characterized by skeletal muscle inflammation, weakness, and usually accompanied by systemic pathologies of the skin, lungs, or vasculature. Current immunosuppressive therapies and glucocorticoids are often not curative and are accompanied by harsh side effects, especially in children with juvenile myositis. We initiated a drug repurposing and development program to identify more targeted, less toxic therapeutics to treat myositis. Although its cause is not known, muscle from a subset of patients have an abundance of the inflammatory type 1 interferon (IFN) and a down-stream product major histocompatibility complex class I (MHC class I), which are both thought to contribute to damage and weakness. We conducted quantitative high throughput screening (qHTS) on 6,576 compounds (4,679 unique) through a series of cell-based assays to identify those that inhibit the IFN-stimulated expression of MHC class I in muscle precursor cells (myoblasts). […]

Each structure is given as a SMILES string. Activity calls are given as the source filed them. The call rests on the fitted dose curve; in most records, active means well fitted curve in the direction sought with a large enough effect; inactive means no such curve, though single readings can be large or run the other way.

Consider `CC(C)[C@]12O[C@H]1[C@@H]1O[C@@]13[C@@]1(C)CCC4=C(COC4=O)[C@@H]1C[C@@H]1O[C@@]13C2=O`, for which the Potency is 0.654 µM (active).
